Laboratory results published in a collection of fitness landscapes (doi:10.1126/science.1257360).
In all, about 140,000 sequences were measured (“enrichment ratio after two sorts for PhoP signalling”: median about 0, highest 2% from about 11 on). Many of the other results were omitted from the sample, so the highest values are more common in it than they were.

B1: PhoQ; a variant is named by its letters at X, in order, P23837 (parent)
chain: MKKLLRLFFPLSLRVRFLLATAAVVLVLSLAYGMVALIGYSVSFDKTTFRLLRGESNLFYTLAKWENNKLHVELPENIDKQSPTMTLIYDENGQLLWAQRDVPWLMKMIQPDWLKSNGFHEIEADVNDTSLLLSGDHSIQQQLQEVREDDDDAEMTHSVAVNVYPATSRMPKLTIVVVDTIPVELKSSYMVWSWFIYVLSANLLLVIPLLWVAAWWSLRPIEALAKEVRELEEHNRELLNPATTRELTSLVRNLNRLLKSERERYDKYRTTLTDLTHSLKTPLXXLQXXLRSLRSEKMSVSDAEPVMLEQISRISQQIGYYLHRASMRGGTLLSRELHPVAPLLDNLTSALNKVYQRKGVNISLDISPEISFVGEQNDFVEVMGNVLDNACKYCLEFVEISARQTDEHLYIVVEDDGPGIPLSKREVIFDRGQRVDTLRPGQGVGLAVAREITEQYEGKIVAGESMLGGARMEVIFGRQHSAPKDE

Variants of: B1
Test: enrichment ratio after two sorts for PhoP signalling (ratio (wild type AVST 3.29)); higher = more functional
Conditions: with PhoP (E. coli)

Row | Variant | enrichment ratio
1 | GSHA | ≤ 0.25
2 | AKYV | ≤ 0.25
3 | FLDC | ≤ 0.25
4 | ANKM | ≤ 0.25
5 | TAGV | 5.24
6 | ICLI | 5.89
7 | FVAK | ≤ 0.25
8 | FELQ | 8.46
9 | IHIG | ≤ 0.25
10 | FQMT | ≤ 0.25
11 | TQLA | 4.57
12 | TQKH | ≤ 0.25
13 | TQMT | 14.6
14 | TQNH | 16.3
15 | TQRH | ≤ 0.25
16 | EQMT | ≤ 0.25
17 | TQLK | 4.42
18 | TQLT | 18.8
19 | NNDT | ≤ 0.25
20 | FCNF | ≤ 0.25
21 | MPFQ | ≤ 0.25
22 | RPVE | ≤ 0.25
23 | VATR | ≤ 0.25
24 | FKHE | ≤ 0.25

Row | Variant | enrichment ratio
25 | YRPV | ≤ 0.25
26 | VMPF | ≤ 0.25
27 | AQGT | 3.18
28 | KSAL | ≤ 0.25
29 | AHAL | ≤ 0.25
30 | MVAL | 11.3
31 | AQAL | 18.4
32 | NVAL | ≤ 0.25
33 | AKAL | 11.1
34 | GVAL | 1.02
35 | ASAL | 11.7
36 | VRAL | ≤ 0.25
37 | TSAL | 13
38 | FSAL | 0.667
39 | GNDN | 0.537
40 | LWNG | ≤ 0.25
41 | QKPR | ≤ 0.25
42 | NSMN | ≤ 0.25
43 | RATG | ≤ 0.25
44 | AMAL | 11.3
45 | KCAL | ≤ 0.25
46 | MFAL | ≤ 0.25
47 | MMAL | 13.5
48 | NMAL | ≤ 0.25

Row | Variant | enrichment ratio
49 | DMAL | ≤ 0.25
50 | KMAL | ≤ 0.25
51 | TMAL | 14
52 | FCAL | ≤ 0.25
53 | MCAL | 13.5
54 | MKAL | 4.45
55 | VLAL | 0.925
56 | HHKF | ≤ 0.25
57 | ICEL | ≤ 0.25
58 | LEWF | ≤ 0.25
59 | GLPR | ≤ 0.25
60 | YYHC | ≤ 0.25
61 | LWEC | ≤ 0.25
62 | TEHC | 22.1
63 | YTYC | ≤ 0.25
64 | TEEC | 12.4
65 | TESC | 13.3
66 | NESC | ≤ 0.25
67 | TEYC | 12.6
68 | HPEC | ≤ 0.25
69 | KSYC | ≤ 0.25
70 | QESC | 5.96
71 | NEHC | ≤ 0.25
72 | YRVI | ≤ 0.25

Row | Variant | enrichment ratio
73 | ETQT | ≤ 0.25
74 | GDCV | 1.12
75 | HWFI | ≤ 0.25
76 | VAGY | 1.53
77 | NQGE | ≤ 0.25
78 | YYNI | ≤ 0.25
79 | MCMI | 4.33
80 | IAKS | ≤ 0.25
81 | NMWR | ≤ 0.25
82 | KAQY | ≤ 0.25
83 | TENK | 5.62
84 | TEPC | ≤ 0.25
85 | TETC | 24.3
86 | PWAR | ≤ 0.25
87 | STMI | 14.9
88 | SIWI | ≤ 0.25
89 | KYGE | ≤ 0.25
90 | SPMI | ≤ 0.25
91 | SIGE | 16.9
92 | QEMI | 65.2
93 | SRGE | ≤ 0.25
94 | KYMI | ≤ 0.25
95 | LWMI | ≤ 0.25
96 | QDFA | ≤ 0.25

Row | Variant | enrichment ratio
97 | SWMI | ≤ 0.25
98 | SIMI | 17.4
99 | WVYV | ≤ 0.25
100 | RSYE | ≤ 0.25
101 | DIVY | ≤ 0.25
102 | VANA | ≤ 0.25
103 | RKTG | ≤ 0.25
104 | ECNY | ≤ 0.25
105 | LALQ | 1.26
106 | AAVS | ≤ 0.25
107 | TKVS | 7.5
108 | WIVS | ≤ 0.25
109 | AIVS | 12.6
110 | AHVS | ≤ 0.25
111 | AKVS | 13.5
112 | YWKL | ≤ 0.25
113 | HFDQ | ≤ 0.25
114 | TNQV | 47.4
115 | TNWR | ≤ 0.25
116 | TNCH | ≤ 0.25
117 | TNMG | ≤ 0.25
118 | MNQV | ≤ 0.25
119 | TNHI | ≤ 0.25
120 | TNCV | 10

Row | Variant | enrichment ratio
121 | TNMI | 11.7
122 | TNVA | ≤ 0.25
123 | TNMH | 15.7
124 | MNNV | ≤ 0.25
125 | TNNV | 13.4
126 | TTFC | ≤ 0.25
127 | IGNC | ≤ 0.25
128 | NNDF | ≤ 0.25
129 | KDQI | ≤ 0.25
130 | WTKG | ≤ 0.25
131 | KNQF | ≤ 0.25
132 | FFRV | ≤ 0.25
133 | IYFT | ≤ 0.25
134 | ECCW | ≤ 0.25
135 | SVDL | 1.56
136 | WHFP | ≤ 0.25
137 | TNIV | ≤ 0.25
138 | TNMV | 12.6
139 | TNMS | 4.8
140 | KYMA | ≤ 0.25
141 | KYGA | ≤ 0.25
142 | STMA | 4.9
143 | SEGA | 12
144 | SEMA | 13.6

Row | Variant | enrichment ratio
145 | SRGA | ≤ 0.25
146 | ALVP | ≤ 0.25
147 | HAVN | ≤ 0.25
148 | FQPY | ≤ 0.25
149 | AECL | 20.9
150 | AECV | 21.4
151 | QECD | ≤ 0.25
152 | AEGL | 1.47
153 | AECD | 17
154 | AEES | ≤ 0.25
155 | AESH | 1.31
156 | AWCD | ≤ 0.25
157 | AESI | 25.1
158 | AESR | 3.86
159 | AEPL | ≤ 0.25
160 | AEWV | ≤ 0.25
161 | DTCP | ≤ 0.25
162 | FCNA | ≤ 0.25
163 | VDPQ | ≤ 0.25
164 | GHKH | ≤ 0.25
165 | IWMV | ≤ 0.25
166 | MRYG | ≤ 0.25
167 | VCGI | ≤ 0.25
168 | VANS | ≤ 0.25

Row | Variant | enrichment ratio
169 | KPRL | ≤ 0.25
170 | ADIF | ≤ 0.25
171 | AECP | ≤ 0.25
172 | AIIF | ≤ 0.25
173 | AECG | ≤ 0.25
174 | AECI | 4.88
175 | AECK | ≤ 0.25
176 | AECQ | 30.9
177 | AECA | 42.4
178 | AECS | 39.5
179 | AEIF | 18.6
180 | RMEF | ≤ 0.25
181 | THRH | ≤ 0.25
182 | LFGG | ≤ 0.25
183 | SVRY | ≤ 0.25
184 | VDCR | ≤ 0.25
185 | PYWQ | ≤ 0.25
186 | SCCI | 9.92
187 | SCIE | ≤ 0.25
188 | SCVL | 1.96
189 | SCKQ | ≤ 0.25
190 | SCCL | 18.7
191 | SCCE | 13.9
192 | SCCK | 14.3

Row | Variant | enrichment ratio
193 | SCIL | 0.31
194 | SCNE | ≤ 0.25
195 | SCWM | ≤ 0.25
196 | SCCQ | 13.2
197 | KCCQ | ≤ 0.25
198 | QNII | ≤ 0.25
199 | YSFC | ≤ 0.25
200 | QFDM | ≤ 0.25
201 | MRHI | ≤ 0.25
202 | SCRM | ≤ 0.25
203 | SCGM | 9.65
204 | KYGL | ≤ 0.25
205 | SCTM | 17.9
206 | SCNL | 0.751
207 | SCCG | 14.3
208 | KCCG | ≤ 0.25
209 | SCGL | 13.6
210 | SCGG | 11.1
211 | IPCK | ≤ 0.25
212 | NTGH | ≤ 0.25
213 | VHAE | ≤ 0.25
214 | RFHG | ≤ 0.25
215 | GDAF | ≤ 0.25
216 | THIS | ≤ 0.25

Row | Variant | enrichment ratio
217 | TMTY | 12.9
218 | SATC | 5.33
219 | SFLI | 0.615
220 | SATS | 14.2
221 | HATY | ≤ 0.25
222 | SSDK | ≤ 0.25
223 | SATD | ≤ 0.25
224 | SSLI | 18.9
225 | AHTY | ≤ 0.25
226 | AETY | 16
227 | AITY | 3.48
228 | NNTY | ≤ 0.25
229 | IYRF | ≤ 0.25
230 | VMFP | ≤ 0.25
231 | EPNR | ≤ 0.25
232 | LVNK | ≤ 0.25
233 | AYMN | ≤ 0.25
234 | SQGS | 7.13
235 | NISG | ≤ 0.25
236 | NDHH | ≤ 0.25
237 | DHTY | ≤ 0.25
238 | FQTY | ≤ 0.25
239 | LCTY | ≤ 0.25
240 | TSAY | 11.6

Row | Variant | enrichment ratio
241 | MMTY | ≤ 0.25
242 | KYTY | ≤ 0.25
243 | SITY | 12.7
244 | FSAY | ≤ 0.25
245 | SQTY | 8.07
246 | KSAY | 0.715
247 | TQTY | 17.5
248 | TSTY | 11.6
249 | HMAW | ≤ 0.25
250 | ILRI | ≤ 0.25
251 | DLNY | ≤ 0.25
252 | WPQA | ≤ 0.25
253 | SETY | 15
254 | KSWY | ≤ 0.25
255 | KATY | ≤ 0.25
256 | NATY | ≤ 0.25
257 | NVTY | ≤ 0.25
258 | SATY | 12.7
259 | METY | 3.22
260 | KSTY | ≤ 0.25
261 | AKWY | ≤ 0.25
262 | SSTY | 11.3
263 | TKWY | 12.9
264 | QETY | ≤ 0.25

Row | Variant | enrichment ratio
265 | VMNQ | ≤ 0.25
266 | KFEC | ≤ 0.25
267 | WKRY | ≤ 0.25
268 | MMWY | ≤ 0.25
269 | SIGY | 14.3
270 | LCWY | ≤ 0.25
271 | SLGY | 1.84
272 | TSWY | 14.1
273 | KYGY | ≤ 0.25
274 | VGCD | ≤ 0.25
275 | NAGQ | ≤ 0.25
276 | QAMV | ≤ 0.25
277 | MAMQ | ≤ 0.25
278 | QGGQ | 8.17
279 | QPGQ | ≤ 0.25
280 | QAVQ | ≤ 0.25
281 | FAVQ | ≤ 0.25
282 | TPGQ | 16
283 | QAGQ | 24.5
284 | QAGD | ≤ 0.25
285 | QAMQ | 44.4
286 | FAMQ | 45
287 | KRHT | ≤ 0.25
288 | IASQ | ≤ 0.25

Row | Variant | enrichment ratio
289 | FDMR | ≤ 0.25
290 | HIEP | ≤ 0.25
291 | ITVA | ≤ 0.25
292 | SHRP | ≤ 0.25
293 | NRKT | ≤ 0.25
294 | GQLV | 7.76
295 | SALF | 9.67
296 | KRAM | ≤ 0.25
297 | MDPE | ≤ 0.25
298 | EKES | ≤ 0.25
299 | ASSK | ≤ 0.25
300 | ASSQ | 14.5
301 | ASSR | ≤ 0.25
302 | ASSS | 11.9
303 | ASKA | ≤ 0.25
304 | ASHP | ≤ 0.25
305 | VWGF | ≤ 0.25
306 | SDHM | ≤ 0.25
